Compound activity from PubChem.
The list is not random: actives were taken first. Their share in the collection is about 0.5%.
RTF Ca sens inh: cardiac RTF calcium desensitization; IANBD-labeled cardiac RTF, Ca2+ fluorescence; inhibition, % at 7.15 µM; actives 0.12% (n = 340,000);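 active = inhibition above the mean inhibition of all tested compounds plus 3 SD, cut at about 17% in these data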;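 note: assay run at fixed EC70 calcium of 1.6 mM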
C-LANA FP: inhibitors of KSHV LANA C-terminal domain DNA binding | actives 0.078% (n = 340,000) | inhibition, % at 9 µM | MBP-C-LANA/FAM-LBS DNA binding, fluorescence polarization;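 active = highest replicate inhibition at or above 60% at 9 µM, even if other replicates fall short; inactive = all replicates below 60% inhibition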
Keap1 Nrf2 FP: inhibitors of human Keap1-Nrf2 protein-protein interaction | Q14145 | actives 0.15% (n = 340,000) | Keap1 Kelch-Nrf2 peptide fluorescence polarization, 1536-well | inhibition, % at 9.4 µM; in the data active = inhibition above about 12%;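 note: human Keap1 Kelch domain with fluorescein labeled Nrf2 9mer peptide probe; higher means more block of Keap1 binding to Nrf2 peptide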
Target sequence (Q14145 whole entry, looked up, the tested form may be a part): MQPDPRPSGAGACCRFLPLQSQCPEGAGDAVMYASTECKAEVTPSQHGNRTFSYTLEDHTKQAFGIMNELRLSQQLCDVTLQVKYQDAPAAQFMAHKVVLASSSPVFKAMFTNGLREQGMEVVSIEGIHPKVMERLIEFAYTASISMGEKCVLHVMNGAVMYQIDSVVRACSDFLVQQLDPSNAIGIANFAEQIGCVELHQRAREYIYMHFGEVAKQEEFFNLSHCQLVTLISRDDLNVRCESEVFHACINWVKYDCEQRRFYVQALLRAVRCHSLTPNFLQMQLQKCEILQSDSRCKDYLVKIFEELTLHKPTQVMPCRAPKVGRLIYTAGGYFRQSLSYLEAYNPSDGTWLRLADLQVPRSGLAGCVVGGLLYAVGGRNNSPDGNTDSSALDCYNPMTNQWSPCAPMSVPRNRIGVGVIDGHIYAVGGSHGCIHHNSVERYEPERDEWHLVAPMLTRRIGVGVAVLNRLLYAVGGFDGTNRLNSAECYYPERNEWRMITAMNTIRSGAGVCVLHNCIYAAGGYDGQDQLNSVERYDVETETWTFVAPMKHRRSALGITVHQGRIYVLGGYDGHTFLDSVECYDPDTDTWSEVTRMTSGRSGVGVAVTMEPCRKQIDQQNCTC
cardiac RTF act: increases calcium sensitivity of human cardiac regulated thin filaments. P19429+P45379. IANBD-labeled TnC RTF fluorescence at EC20 calcium; 0% EC20 calcium, 100% full calcium. activation, % at 7.2 µM. actives 0.24% (n = 340,000). AID 493008;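 active = activation above the mean over all tested compounds plus 3 SD, cut at about 30% in these data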;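 note: rise in fluorescence read as greater calcium sensitivity of cardiac thin filaments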
Numbers stand for hits; – = inactive; · = no result shown; + = active, no number.

SMILES | RTF Ca sens inh | C-LANA FP | Keap1 Nrf2 FP | cardiac RTF act
O=C(O)C1C2OC(C(Br)C2Br)C1C(=O)O (stereo unspecified) | – | – | – | –
COc1ccccc1C(=O)NN(C)C1=NS(=O)(=O)c2ccccc21 | – | – | – | 60
O=C1/C(=C\c2cc([N+](=O)[O-])ccc2O)SC(=S)N1Cc1ccc(Cl)cc1 | – | – | – | 135
c1ccc(-c2cnn3c(-c4ccccc4)c(-c4ccccc4)nc3n2)cc1 | – | – | – | 378
Cc1cc(/C=C2\SC(=S)N(C)C2=O)c(C)n1-c1ccccc1O | – | – | – | 44
COc1ccc(-n2nc3c(N4CCC(C(=O)NCc5ccccc5C)CC4)nnc(C)c3c2C)cc1 | – | – | – | –
CN(C(=O)COC(=O)C1=COCCO1)C1(C#N)CCCCC1 | – | – | – | –
NC(=O)C(C1=CCCCC1)c1ccccc1 (stereo unspecified) | – | – | – | –
Nc1ccc2cc3[nH]c4cc(N)ccc4c3nc2c1 | – | 164 | 161 | +
CC1=Nc2ccccc2/C1=C\c1nc(-c2ccc(C(F)(F)F)cc2)oc1O | – | – | – | 156
CCCOc1ccc(N2C(=O)CC(N(CCc3ccccc3)C(=O)c3ccccc3)C2=O)cc1 (stereo unspecified) | – | – | – | –
OCCC1CN(Cc2cccc3c2OCO3)CCN1C1CCCC1 (stereo unspecified) | – | – | – | –
CN(C)c1ccc(/C=C(/C#N)C(=O)NCc2ccccc2)o1 | – | – | – | 69
CC(C)C(C(=O)OCC(=O)c1ccccc1)N1C(=O)C2C3C=CC(C3)C2C1=O (stereo unspecified) | – | – | – | –
CN(NC(=O)CN1C(=O)c2ccccc2C1=O)C1=NS(=O)(=O)c2ccccc21 | – | – | – | –
O=C1c2ccccc2NC(c2cn[nH]c2-c2ccc(Cl)cc2)N1O (stereo unspecified) | – | – | 12 | –
Clc1ccccc1OCc1nn[nH]n1 | – | – | – | –
CC(C)N(C(=O)N1CCN(c2ccnc3cc(Cl)ccc23)CC1)C(C)C | – | – | – | –
Cn1cnc([N+](=O)[O-])c1N=C(N)N | – | – | – | –
COCCN(C(=O)CSc1ccc2c(c1)OCCO2)c1c(N)n(CC(C)C)c(=O)[nH]c1=O | – | – | – | –
Cc1cc(C)nc(NC(=O)c2c(Cl)cccc2Cl)n1 | – | 85 | – | –
Cc1[nH]ncc1-c1ccccc1Cl | – | – | – | –
CCN1CC=C2C(C#N)=C(N)C(C#N)(C#N)[C@H](c3cccc(OC)c3OC)[C@H]2C1 | – | – | 16 | 36
COc1cc(C(=O)Nc2ccc(Cl)c(C(F)(F)F)c2)cc(OC)c1OC | – | – | – | 33
N#CC1(NC(=O)COC(=O)C2=COCCO2)CCCCC1 | – | · | 194 | –
SMILES | RTF Ca sens inh | C-LANA FP | Keap1 Nrf2 FP | cardiac RTF act
COc1cc(/C=C/C(=O)OCC(=O)NCc2ccco2)ccc1O | – | – | – | –
Cn1cc(/C=C/c2cc[n+](C)cc2)c2cc(F)ccc21 | – | – | – | 317
O=C(N/N=C/c1sc2ccccc2c1O)c1cccc2ccccc12 | – | – | – | –
CCCCNC(=O)c1onc(CS(=O)(=O)c2ccccn2)c1C(=O)NCCCC | – | – | – | –
O=C(COC(=O)/C=C/c1ccc(S(=O)(=O)N2CCc3ccccc32)cc1)NC1CCS(=O)(=O)C1 (stereo unspecified) | – | – | – | –
Cc1nnc(SCC(=O)Nc2cccc([N+](=O)[O-])c2)n1CC1CCCO1 (stereo unspecified) | – | – | – | –
COc1cccc(C2C3CN(C)CC=C3C(C#N)=C(N)C2(C#N)C#N)c1OC (stereo unspecified) | – | – | – | –
COc1ccc(N2C(=O)c3cccc4c(N(C)CCO)ccc(c34)C2=O)cc1 | – | – | – | 48
Nc1c(C(=O)NCC2CCCO2)sc2nc3c(c(-c4ccco4)c12)CC/C3=C\c1ccco1 (stereo unspecified) | 25 | – | – | –
CN1\C(=C/C=C/C=C/C=[N+](C)C)C(C)(C)c2ccccc21 | – | – | – | 218
CN(CC(=O)Nc1ccc(OC(F)(F)F)cc1)C(=O)/C=C/c1cc2c(cc1[N+](=O)[O-])OCO2 | – | – | – | –
Cc1ccnc(N/C=C(\C#N)c2nc(-c3cccc(Br)c3)cs2)c1 | – | – | – | 95
Cc1ccc(C)c(OCCCC(=O)NC2CCCCC2)c1 | – | – | – | –
Cc1cc(C(=O)CN2C(=O)NC(c3ccccc3)(c3ccccc3)C2=O)c(C)n1Cc1ccccc1 | – | – | – | –
CS/C(=N\S(=O)(=O)c1ccc(N)cc1)NS(=O)(=O)c1cccs1 | – | 113 | – | –
Cc1nn(Cc2c(F)c(F)c(F)c(F)c2F)c(C)c1NC(=O)c1nn(C)c(C)c1Br | – | – | – | 47
